In all, about 320,000 compounds went through this assay and about 2,100 (0.66%) were called active. Inconclusive results (about 53%) are left out. This is one part of a sample in which actives are shown more often than they occur. Calls come from the whole dose curve; as a rule, active = well fitted inhibition curve with a large enough effect in the signal ratio, with a control signal flat (not every such curve was filed as active); inconclusive = small, poorly fitted or top-dose-only effect, or effect the other way, or a change in a side signal; inactive = flat fitted curve, though single readings scatter; the % refers to the signal ratio.
Potency is the fitted concentration of half-maximal effect.

This experiment can be described thus: qHTS Assay for Lipid Storage Modulators in Drosophila S3 Cells.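 For cell number change: cells counted by Cell Tracker Red CMTPX staining in the red channel.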 For lipid storage change, negative = inhibition: % is set by controls: 0 for no effect and ±100 for the full control effect. The conditions noted are these: BODIPY lipid droplet fluorescence, 18-24 h, cells fed with added oleic acid; cell number change: measured here: cell count max response; series mostly up to 46.1 µM; lipid storage change, negative = inhibition: at the top concentration. Put shortly:
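Drosophila S3 cells loaded with oleic acid (400 uM, as added) and compounds at several concentrations; lipid droplets imaged by 488-nm laser-scanning cytometry, 500–530 nm intensity and object ratio to cell channel. Percent activity normalized to 20 uM Triacsin C.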
As to `CCN1C(=O)[C@H]2[C@@H](c3ccc(-c4ccccc4)cc3)N[C@@](CC(C)C)(C(=O)OC)[C@H]2C1=O`, the “lipid storage change, negative = inhibition” value is 7.26% (inactive) and the cell number change was determined as 7.59%. In the same order, the values of `CCN(CC)S(=O)(=O)c1ccc(N2CCCC2)c(NS(=O)(=O)c2ccc(OC)cc2)c1` are 1.12% (inactive) and 10.1%. `O=C1c2cccc3cccc(c23)C(=O)N1CC1CCN(S(=O)(=O)c2ccc(F)cc2)CC1`: the “lipid storage change, negative = inhibition” value was 0.656% (inactive) and the cell number change worked out at 1.3%.

For the compound `CC(CC(=O)O)CC1=NS(=O)(=O)c2ccccc2N1` (stereo not given), the Potency was 13 µM (active) and the cell number change was found to be -6.45%. In the case of `CO/N=C/CC(=O)Nc1ccc(F)cc1F`, the “lipid storage change, negative = inhibition” value is 1.73% (inactive) and the cell number change was 16.8%. The like results for `CCN(CC)S(=O)(=O)c1cccc(C(=O)NC2=NCCS2)c1` were, in that order, -13.9% (inactive) and -2.91%. For the compound `Cc1ccc(C)c(S(=O)(=O)NCc2ccc(C(=O)N3CC(C)OC(C)C3)cc2)c1` (stereo not given), the result was inactive and the cell number change turned out to be -9.56%.

In the case of `CN(C)S(=O)(=O)c1cc(NC(=O)c2ccc(-n3ccnc3)c([N+](=O)[O-])c2)ccc1Cl`, the Potency is 20.6 µM (active) and the cell number change was 5.46%. In the case of `N=c1n(CCN2CCCC2)c2ccccc2n1CC(O)c1ccco1` (stereo not given), the Potency was 23.1 µM (active) and the cell number change was determined as 7.5%. As for `O=C(CCC(=O)N1CCOc2ccccc21)Nc1cc(F)ccc1F`, the “lipid storage change, negative = inhibition” value was -28.3% (inactive) and the cell number change came out at -2.02%.

As for `COc1ccc(C(=O)NNC(=O)c2cc3cc(OC)ccc3oc2=O)cc1`, the “lipid storage change, negative = inhibition” value was 0.203% (inactive) and the cell number change is 12.8%. As for `COC(=O)CC1C(=O)NC2CCCCC2N1C(=O)c1ccccc1` (stereo not given), the “lipid storage change, negative = inhibition” value is 9.33% (inactive) and the cell number change was -6.42%. Consider `Cc1cc(Br)ccc1NC(=O)C(C)c1ccc([N+](=O)[O-])cc1` (stereo not given), for which the “lipid storage change, negative = inhibition” value is 1.08% (inactive) and the cell number change is 6.98%.

Turning to `CCN(CC)S(=O)(=O)c1ccc(NN=C2CCN(C(C)C)CC2)c([N+](=O)[O-])c1`, the “lipid storage change, negative = inhibition” value was -5.99% (inactive) and the cell number change is 1.2%. For `C/C=C/COC(=O)C1=C(C)NC(=O)NC1c1ccc2c(c1)OCO2` (stereo not given), the call was inactive and the cell number change came out at 9.12%. For `C=CC(C)N1C(=O)S/C(=C\c2ccc(N3CCOCC3)cc2C)C1=O` (stereo not given), the Potency is 4.11 µM (active). For the compound `COc1ccc(CCNCc2c(OC)ccc3ccccc23)cc1OC`, the “lipid storage change, negative = inhibition” value is -2.82% (inactive) and the cell number change was 20.1%. Take `CC1CCN(S(=O)(=O)c2ccc3ccccc3c2)CC1`: the Potency is 3.26 µM (active) and the cell number change is 5.85%. In the case of `CCOc1ncccc1-c1nc(-c2cccs2)no1`, the “lipid storage change, negative = inhibition” value was 21.8% (inactive) and the cell number change turned out to be -0.414%. In the same order, the values of `CCCn1c(O)c(N=NC(=O)CNC(=O)c2cccnc2)c2ccccc21` are 22.8% (inactive) and 6.42%. `COC(=O)c1sccc1NC(=O)CC1C(=O)NCCN1C(=O)Nc1cc(Cl)ccc1OC` (stereo not given): the outcome was inactive and the cell number change is 13.4%.

As to `CC(C)c1nc2ccc(C(=O)O)cc2[nH]1`, the Potency was 23.1 µM (active) and the cell number change was -0.0603%. `CCOC(=O)c1sc(=NC(=O)c2cccc(C)c2)n(C)c1C`: the outcome was inactive.

As to `O=C1ON=C(c2ccccc2)/C1=C/c1cccnc1`, the call was inactive and the cell number change was 4.4%. For `CCOc1ccc2ccccc2c1C(=O)Nc1cc(=O)n(C)c(=O)n1C`, the “lipid storage change, negative = inhibition” value was 1.88% (inactive) and the cell number change is -14%. Turning to `CC(=C1C(=O)c2ccccc2C1=O)N1CCN(Cc2ccccc2)CC1`, the compound was called inactive and the cell number change turned out to be 11.8%. The like results for `Cn1cnc2cc(OC(=O)c3ccccc3)ccc21` were, in that order, “inactive” and 19.2%. For the compound `CC(=O)Nc1ccc(S(=O)(=O)N2CCCN(S(=O)(=O)c3ccc(NC(C)=O)cc3)CC2)cc1`, the “lipid storage change, negative = inhibition” value was 10.4% (inactive) and the cell number change came to -11.8%. The like results for `Cc1ccc(-n2c(C)cc(C(=O)CN3CCOCC3)c2C)cc1C` were, in that order, -17% (inactive) and -2.77%. In the case of `CCn1cc([N+](=O)[O-])c(C(=O)N2CCCC2)n1`, the Potency was 29.1 µM (active) and the cell number change came to -10.5%. Consider `CCOC(=O)COc1ccccc1C(=O)c1cnn(-c2ccccc2)c1`, for which the “lipid storage change, negative = inhibition” value is 8.31% (inactive) and the cell number change was 3.88%. In the case of `CCCc1cc(=O)c2c(O)cccc2o1`, the “lipid storage change, negative = inhibition” value was 0.102% (inactive) and the cell number change is -3.96%. `CC(=O)c1cccc(NC(=O)c2ccccc2OCc2ccc(F)cc2)c1`: the “lipid storage change, negative = inhibition” value was -11.7% (inactive) and the cell number change is 17.5%. Turning to `Cc1[nH]c2ccccc2c1/C=N/NC(=O)C1CC1(c1ccccc1)c1ccccc1` (stereo not given), the compound was called inactive and the cell number change was -28.5%. Turning to `Cc1ccc(-n2c3c(c(=O)[nH]c2=O)C(NS(=O)(=O)c2ccc(C)cc2)(C(F)(F)F)C(=O)N3)cc1` (stereo not given), the “lipid storage change, negative = inhibition” value was 7.88% (inactive) and the cell number change is -0.886%. In the case of `COc1ccc(Nc2nc(Cl)nc(Nc3ccc(OC)cc3OC)n2)c(OC)c1`, the “lipid storage change, negative = inhibition” value is -9.46% (inactive) and the cell number change was found to be -11.9%. For the compound `CC(=O)Nc1ccccc1/C=C/c1ccc2c(C)cc(C)c(O)c2n1`, the “lipid storage change, negative = inhibition” value is 14.1% (inactive) and the cell number change is 8.64%. `CCOC(=O)c1c(NC(=O)C2CC2)sc2c1CC(C)(C)OC2`: the “lipid storage change, negative = inhibition” value was -4.23% (inactive) and the cell number change is 0.857%. `CCCCc1nnc(NC(=O)C(C)Sc2nc(O)c(Cc3ccccc3)c(=O)[nH]2)s1` (stereo not given): the result was inactive and the cell number change amounted to -6.85%. Take `CN(C)C(CNC(=O)c1cc(S(=O)(=O)N(C)c2ccc(F)cc2)ccc1Cl)c1ccco1` (stereo not given): the outcome was inactive. As to `COc1ccccc1-c1nc(S(=O)(=O)c2ccccc2)c(N2CCCCC2)o1`, the Potency is 4.11 µM (active) and the cell number change was -11.8%.

As for `Cc1cc(C(=O)N/N=C/c2ccc(-c3cccc(Cl)c3Cl)o2)n[nH]1`, the “lipid storage change, negative = inhibition” value was 2.75% (inactive) and the cell number change was -7.33%. For the compound `Cc1ccc(C)c(NC(=S)NCc2cccs2)c1`, the “lipid storage change, negative = inhibition” value is -0.72% (inactive) and the cell number change was -1.36%. On to `O=[N+]([O-])c1ccc(Oc2ccc(/C=N/O)cc2)nc1`, for which the “lipid storage change, negative = inhibition” value was 19.2% (inactive) and the cell number change came to -1.55%.

As for `c1ccc(CSc2nnc(-c3ccco3)o2)cc1`, the compound was called inactive and the cell number change is 29.7%. For the compound `COc1ccc(N2CCN(C(=O)COC(=O)/C=C/c3ccc(OC(F)F)cc3)CC2)cc1`, the “lipid storage change, negative = inhibition” value is 12.6% (inactive). In the case of `O=C(COC(=O)c1cc(-c2ccccc2)nc2ccccc12)Nc1ccc2c(c1)OCO2`, the “lipid storage change, negative = inhibition” value is 17.7% (inactive) and the cell number change is 2.4%.

These data come from PubChem BioAssay AID2685 (National Center for Advancing Translational Sciences (NCATS), 2010).
